Source: PubChem BioAssay (several laboratories)
Cardio protect – protects H9c2 cardiomyocytes from peroxide injury. H2O2 injury protection, ATPLite, 2 h. protection from H2O2 cell death, % at 20 µM. 0.63% of 360,000 active. AID 588492;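 active = compounds giving at least 50% protection of heart cells from peroxide-induced death in the single-dose screen, raw or plate-pattern-corrected value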;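 note: 0% = DMSO wells with peroxide and 100% = DMSO wells without peroxide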
GAA850 FXN act – activators of GAA850 frataxin (FXN) promoter; activation, % at 6 µM; HEK293 lucGAA850 FXN promoter luciferase reporter, 24 h; percent of 10 µM SAHA response; AID 540364; 0.56% of 360,000 active;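 active = activation above the average of all compounds screened plus 3 SD, cutoff fixed separately per campaign, cut at about 7.5% in these data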;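 note: 0% = DMSO wells and 100% = 10 µM SAHA wells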
GalR3 antagonist – human GalR3 antagonism; HEK293 GalR3-CNG cAMP membrane potential fluorescence; galR3 body fused to GalR1 C-terminus; inhibition, % at 3 µM; 0.44% of 360,000 active;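 active = inhibition above the screen-wide average plus 3 SD, cut at about 13% in these data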;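 note: forskolin and galanin both at EC90 stimulate the cells; cAMP rise reported by CNG channel membrane potential dye signal; 0% = forskolin plus galanin with DMSO and 100% = forskolin alone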
Target sequence (O60755 1-299 limits assumed): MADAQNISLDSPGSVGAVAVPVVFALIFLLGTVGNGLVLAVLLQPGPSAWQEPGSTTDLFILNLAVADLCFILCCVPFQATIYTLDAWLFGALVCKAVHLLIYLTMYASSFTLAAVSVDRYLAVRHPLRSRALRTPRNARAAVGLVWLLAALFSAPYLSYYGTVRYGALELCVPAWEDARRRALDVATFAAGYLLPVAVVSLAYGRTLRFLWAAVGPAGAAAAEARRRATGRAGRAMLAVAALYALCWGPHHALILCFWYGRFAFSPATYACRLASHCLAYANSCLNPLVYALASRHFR
SMARCA2 act – activators of SMARCA2 function. MG213 cells, MMTV-luciferase reporter, dexamethasone, overnight. activation, % at 9.1 µM. 1% of 370,000 active. AID 652017; in the data active = activation above about 7.8%;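 note: 0% = vehicle wells and 100% = reference activator wells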
Gli-Sufu block – blocks Gli-Sufu signaling in a luciferase reporter; Sufu-KO-LIGHT fibroblasts, Gli luciferase reporter luminescence; inhibition, % at 5 µM; 0.74% of 340,000 active; AID 588413;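 active = inhibition above about 55%, limit read from the data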;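 note: 0% = DMSO-treated cells and 100% = wells with medium but no cells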
NR2F2 inh – NR2F2 (human) inhibition, primary screen; P24468; HEK293T NGFI-A luciferase reporter, luminescence; inhibition, % at 8.6 µM; 0.7% of 370,000 active; AID 686940;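 active = inhibition above a per-plate cutoff, mean inhibition of test wells between control levels plus 3 SD, cut at about 38% in these data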;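 note: cells cotransfected with COUP-TFII expression vector driving the NGFI-A reporter; 0% = median of COUP-TF2 test wells and 100% = reporter-only cells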
Target sequence (P24468 whole entry, looked up): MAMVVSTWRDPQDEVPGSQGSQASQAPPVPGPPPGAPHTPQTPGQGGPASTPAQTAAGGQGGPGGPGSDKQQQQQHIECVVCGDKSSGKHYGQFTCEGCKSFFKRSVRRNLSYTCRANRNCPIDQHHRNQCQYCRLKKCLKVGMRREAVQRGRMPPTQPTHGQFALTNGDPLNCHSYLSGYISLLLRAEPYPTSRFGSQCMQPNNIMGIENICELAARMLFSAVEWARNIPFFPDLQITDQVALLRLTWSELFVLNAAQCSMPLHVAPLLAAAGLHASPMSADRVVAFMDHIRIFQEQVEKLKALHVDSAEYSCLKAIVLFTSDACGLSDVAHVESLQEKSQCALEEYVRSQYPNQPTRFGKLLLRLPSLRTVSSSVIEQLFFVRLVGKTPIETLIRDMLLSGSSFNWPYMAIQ
GAA30 counter – activates GAA30 frataxin promoter, counter-screen for GAA850 activators; 66% of 1,900 active; HEK293 lucGAA30 FXN promoter luciferase, 24 h; DMSO = 0%, 5 µM ipriflavone = 100%; activation, % at 6 µM; shares compounds with GAA850 FXN act;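 active = mean activation above the mean of solvent-only control wells plus 3 SD, cut at about 22% in these data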;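 note: counterscreen of GAA850 promoter hits where activity marks nonselective or luminescence artifacts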
FXN GAA850 conf – confirmation of GAA850 frataxin (FXN) promoter activators. 86% of 1,900 active. activation, % at 6 µM. AID 588351. shares compounds with GAA850 FXN act. HEK293 lucGAA850 FXN promoter luciferase reporter, 24 h; 100% = activation by SAHA;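 active = mean activation above a set limit taken from the primary screen, cut at about 8% in these data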;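 note: 0% = DMSO wells and 100% = 10 µM SAHA wells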
GalR3 conf – confirmation of human galanin receptor 3 antagonists. shares compounds with GalR3 antagonist. HEK293 GalR3 CNG cAMP biosensor, membrane potential fluorescence; galR3 fused to GalR1 carboxy tail; challenged with forskolin and galanin at EC90. inhibition, % at 3 µM. 59% of 1,600 active;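 active = inhibition above the primary screen's cutoff, the mean inhibition of all screened compounds plus 3 SD, cut at about 13% in these data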;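 note: 0% = forskolin plus galanin and 100% = forskolin alone with DMSO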
CNG parental – parental cell agonism counter-screen for GalR3 antagonists | shares compounds with GalR3 antagonist | HEK293-CNG parental cells, cAMP membrane potential fluorescence; normalised: DMSO wells 0%, forskolin wells 100% | activation, % at 3 µM | 10% of 1,600 active; in the data active = activation above about 1.3%
SMARCA2 act conf – confirmation of SMARCA2 (BRM) function activators. shares compounds with SMARCA2 act. 30% of 3,500 active. MG213 cells, MMTV-luciferase with dexamethasone, luminescence, overnight; MG213 cells expressing E1A, Rb sequestered; DMSO wells 0%, reference activator 100%. activation, % at 9.1 µM;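 active = activation above its plate's cutoff, the mean activation of tested wells plus 3 SD, cut at about 7.9% in these data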
VP16 Luc act – activates GAL4-VP16 luciferase, flagging SMARCA2 activator hits; shares compounds with SMARCA2 act; HEK293 GAL4-VP16 pG5luc reporter, luciferase luminescence; scaled: DMSO wells 0%, SAHA wells 100%; activation, % at 9.1 µM; 41% of 3,500 active;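 active = activation above the solvent-only control well mean plus 3 SD, averaged across control plates, cut at about 5.2% in these data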
Starred values were filed as active, the others as inactive; · = not tested or not shown. In the library only some 3.4% were active in any assay of this set; here they are far more common.

SMILES | Cardio protect | GAA850 FXN act | GalR3 antagonist | SMARCA2 act | Gli-Sufu block | NR2F2 inh | GAA30 counter | FXN GAA850 conf | SMARCA2 act conf | VP16 Luc act | others
O=S(=O)(c1ccc(F)cc1)N1CCN(c2nc(-c3cccnc3)nc3ccccc23)CC1 | 34.8 | -1.7 | -6.8 | 0.4 | 10.3 | -2.2 | · | · | · | ·
COc1ccc2[nH]c3c(C)c4ccncc4c(C)c3c2c1 | 2.1 | 12.1* | 1.4 | 16.4* | -26.9 | -33.7 | -25.2 | 64.0* | 47.8* | 1.2
O=C1C=CC(O)C2(CO)OC12 (centres undefined) | -0.2 | 11.7* | -3.5 | 12.3* | · | -9.8 | -1.1 | 12.2* | -0.9 | 4.0
CC1(c2ccc(Cl)cc2)NC(=O)N(CC(=O)NCc2cccs2)C1=O (centres undefined) | -6.9 | 3.0 | -3.3 | 2.9 | -7.5 | 16.2 | · | · | · | ·
COc1ccc2c(c1OC)C(=O)N(c1cccc(C(F)(F)F)c1)C2 | -12.5 | 18.1* | -2.3 | 8.5* | -61.5 | -27.2 | 99.2* | 38.4* | 4.9 | 8.9*
c1ccc(CNc2ncnc3c2oc2ccccc23)nc1 | -1.0 | 4.7 | -3.7 | 6.2 | 9.3 | 0.3 | · | · | · | ·
CS(=O)(=O)c1ccc(C(=O)OCC(=O)N2CCOCC2)cc1[N+](=O)[O-] | -33.8 | 9.7* | -6.7 | 8.2* | · | -3.0 | 82.8* | 38.6* | 17.8* | 1.1
CC1(C)CC(N=c2cc(-c3ccccc3)oc3ccc(Cl)cc23)CC(C)(C)N1 | -36.9 | 0.5 | -11.3 | 1.2 | -8.0 | -18.5 | · | · | · | ·
COCCn1c(SCc2nc3ccccc3s2)nc2ccccc21 | -3.1 | 8.4* | -3.7 | 15.0* | 8.3 | -40.6 | 99.1* | 31.1* | 7.4 | 8.1*
O=C1CN(C(=O)c2c(F)cccc2F)C(c2ccc(F)cc2)c2cc(F)ccc2N1 (centres undefined) | 10.7 | -0.7 | -7.5 | -3.0 | 3.4 | 6.2 | · | · | · | ·
COc1c(F)c(F)c(C(=O)Nc2ccccc2N2CCN(C(=O)C(C)C)CC2)c(F)c1F | 7.6 | 10.5* | 1.0 | 8.0* | 5.0 | 0.6 | 7.8 | 3.1 | -3.8 | -0.8
COc1ccccc1N1CCN(S(=O)(=O)CCNC(=O)CC2CCCC2)CC1 | -6.2 | -1.2 | -5.6 | -4.8 | · | 5.4 | · | · | · | ·
C/C(=N\NC(=O)c1ccc(NS(=O)(=O)c2cccs2)cc1)c1cccs1 | -1.9 | -0.6 | -2.8 | -4.3 | -34.1 | -4.4 | · | · | · | ·
Cc1nc(Nc2ccccc2)sc1-c1ccccc1 | -19.9 | 6.4 | -5.3 | 4.7 | -126.0 | -49.0 | · | · | · | ·
CCCC1CCC2(CCCN2CCOC(=O)Nc2ccc(F)cc2)CC1 (centres undefined) | · | · | · | · | · | 25.4 | · | · | · | ·
CCOc1ccccc1CNC(=O)c1ccccc1NC(=O)C1=CSCCO1 | -2.9 | -2.5 | -6.5 | -1.4 | 25.3 | 7.4 | · | · | · | ·
Cc1cccc(NC(=O)C2CCC(CNC(=O)[C@@H]3Cc4ccccc4CN3)CC2)c1 (some centres undefined) | 0.3 | -2.9 | -7.2 | -2.3 | -19.6 | -0.8 | · | · | · | ·
CS(=O)(=O)N1CCN(c2ccccc2NC(=O)c2ccc(Cl)cc2)CC1 | 4.2 | -0.9 | · | -0.6 | -1.9 | 14.9 | · | · | · | · | GalR3 conf=11.8;CNG parental=0.1
CS(=O)(=O)c1ccc(C(=O)OCc2nnc(-c3ccccc3)o2)cc1[N+](=O)[O-] | -33.0 | 8.5* | -0.3 | 12.5* | -12.5 | -2.7 | -16.8 | 70.3* | -13.4 | 9.0*
O=C(Nc1nnc(-c2cccnc2)s1)c1cccs1 | -7.2 | -3.2 | 10.3 | -1.7 | 4.0 | 12.3 | · | · | · | ·
COc1cc(/C=C/C(=O)O)cc(S(=O)(=O)Nc2ccc3c(c2)CCC3)c1OC | -1.9 | 2.3 | -9.1 | -2.1 | -3.4 | -3.9 | · | · | · | ·
COc1ccc(CNC(=O)c2ccc(Cn3nc(C)cc3C)o2)cc1 | 1.4 | 1.5 | -8.1 | -1.6 | 1.6 | 5.7 | · | · | · | ·
COc1cc2c(cc1OC)-c1cc(Nc3ccccc3Br)nc(=O)n1CC2 | -3.0 | 9.2* | 48.9* | 12.7* | 7.6 | -34.7 | 17.8 | 15.6* | 8.6* | 15.6* | GalR3 conf=60.7*;CNG parental=1.2
COc1ccccc1OCC(O)CN1CCN(C(=O)c2ccccc2)CC1 (centres undefined) | -0.2 | 0.2 | -11.8 | 5.3 | 3.2 | -9.9 | · | · | · | ·
Cc1sc2nc3c4ccccc4c(NCc4ccco4)nn3c(=O)c2c1C | 20.8 | 10.3* | -7.8 | 13.0* | 29.3 | -31.2 | 104.9* | 30.0* | 43.0* | 19.5*
SMILES | Cardio protect | GAA850 FXN act | GalR3 antagonist | SMARCA2 act | Gli-Sufu block | NR2F2 inh | GAA30 counter | FXN GAA850 conf | SMARCA2 act conf | VP16 Luc act | others
CCCc1ccc(OCc2ccc(C(=O)N3CCSCC3)o2)cc1 | -15.6 | 7.6* | -5.1 | 8.3* | -56.3 | -0.2 | 100.4* | 38.1* | 3.8 | 7.4*
Cc1ccnc(NC(=O)Cc2ccc(-c3ccccc3)cc2)c1 | -11.9 | 7.9* | -5.3 | 41.8* | -194.0 | -49.6 | 100.8* | 46.2* | 36.7* | 9.1*
CC(C)NC(=O)CCn1nc(-c2ccc(Cl)cc2)c2ccccc2c1=O | -5.8 | 1.6 | -7.2 | -1.9 | -0.9 | 9.5 | · | · | · | ·
O/N=C(/CCc1ccccc1)c1ccc2c(c1)OCCO2 | -6.3 | 8.0* | 0.4 | 11.6* | -76.3 | -37.2 | 116.7* | 33.1* | 11.7* | 11.6*
COc1cc(OC)c(-c2nn3c(C4CCCCC4)nnc3s2)cc1OC | 23.0 | 12.8* | 0.1 | 8.3* | 3.1 | -39.9 | -9.6 | 11.6* | -0.5 | 1.5
O=C(OCC1CC(c2ccccc2Cl)=NO1)c1ccc(Br)cc1 (centres undefined) | 0.6 | 7.6* | -10.8 | 10.8* | 2.3 | -2.9 | 11.4 | 4.7 | 4.1 | 0.5
COc1ccc(OC)c2nc(-c3ccc4c(c3)OCO4)ccc12 | 1.0 | 9.5* | -9.6 | 8.6* | -154.1 | -66.9 | 124.3* | 44.2* | 7.7 | 16.4*
Cc1nc(SCC(=O)c2cccs2)c2oc3ccccc3c2n1 | 7.8 | 7.6* | -1.7 | 8.5* | -46.5 | -39.5 | 100.5* | 38.8* | 3.1 | 10.5*
